According to PubChem BioAssay (NCATS):
Records with an inconclusive call do not appear. A structure can be active in one record and inactive in another. Activity calls are given as the source filed them. Calls follow the shape of the dose curve; as a rule, active = well fitted curve in the direction sought with a large enough effect; inconclusive = small, poorly fitted or top-dose-only effect, or another doubt; inactive = no such curve, though single readings can be large; an effect the other way counts as inactive or inconclusive.

Tests used:
[1] = Quantitative highthroughput screen to assess conditional lethalithy of NOMO1 cells grown in RPMI1640 with untreated serum (RPMI+s) (AID 1963876); details: NOMO1 AML cells in RPMI+serum, CellTiter-Glo viability, 48 h; series mostly up to 45.8 µM; also: nearly all actives have a fitted effect of over 35% in size; also: potency is read from the fitted curve at half-maximal effect;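 as to viability: 100% = DMSO wells and 0% = empty wells without cells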
Method in brief: (§1)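 Each medium arm—HPLM with 10% dialyzed FBS, or RPMI1640 with 5 mM glucose and 10% untreated or dialyzed FBS—was screened against an 11-point, 3-fold compound titration for 48 h at 37 °C, with CellTiter-Glo luminescence as endpoint.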

[2] = Quantitative highthroughput screen to assess conditional lethalithy of NOMO1 cells grown in RPMI1640 with dialyzed fetal bovine serum (RPMI+ds) (AID 1963877); details: NOMO1 in RPMI+dialyzed FBS viability, ATP luminescence, 48 h; series mostly up to 45.8 µM; also: nearly all actives have a fitted effect of over 30% in size; also: potency is read from the fitted curve at half-maximal effect;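 as to viability: 100% = DMSO control wells and 0% = empty wells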
Method in brief: as §1

[3] = Quantitative highthroughput screen to assess conditional lethalithy of NOMO1 cells grown in Human Plasma-Like Medium with dialyzed fetal bovine serum (HPLM+ds) (AID 1963878); details: NOMO1 AML cells in HPLM+ds, CellTiter-Glo viability, 48 h; series mostly up to 45.8 µM; also: nearly all actives have a fitted effect of over 35% in size; also: potency is read from the fitted curve at half-maximal effect;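 as to viability: 100% = DMSO wells and 0% = empty wells on each plate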
Method in brief: as §1

[4] = Quantitative highthroughput screen to assess conditional lethalithy of P12 Ichikawa cells grown in RPMI1640 with dialyzed fetal bovine serum (RPMI+ds) (AID 1963880); details: ATP luminescence, 48 h; Potency: P12-Ichikawa viability; series mostly up to 45.8 µM;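 also: 100% = DMSO wells and 0% = empty wells on each plate; nearly all actives have a fitted effect of over 35% in size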
Method in brief: as §1

[5] = Quantitative highthroughput screen to assess conditional lethalithy of P12 Ichikawa cells grown in RPMI1640 with untreated serum (RPMI+s) (AID 1963881); details: ATP luminescence, 48 h; Potency: viability; series mostly up to 45.8 µM; also: nearly all actives have a fitted effect of over 35% in size; also: potency is read from the fitted curve at half-maximal effect;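 as to viability: 100% = DMSO wells and 0% = empty wells without cells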
Method in brief: as §1

[6] = Quantitative highthroughput screen to assess conditional lethalithy of SEM cells grown in Human Plasma-Like Medium with dialyzed fetal bovine serum (HPLM+ds) (AID 1963882); details: SEM B-ALL cells in HPLM+ds, CellTiter-Glo viability, 48 h; series mostly up to 45.8 µM; also: nearly all actives have a fitted effect of over 35% in size; also: potency is read from the fitted curve at half-maximal effect
Method in brief: as §1

[7] = Quantitative highthroughput screen to assess conditional lethalithy of SEM cells grown in RPMI1640 with unreated serum (RPMI+s) (AID 1963883); details: SEM B-ALL cells, CellTiter-Glo viability, 48 h; series mostly up to 45.8 µM; also: nearly all actives have a fitted effect of over 35% in size; also: potency is read from the fitted curve at half-maximal effect;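 as to viability: 100% = DMSO wells and 0% = empty wells without cells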
Method in brief: as §1

[8] = Quantitative highthroughput screen to assess conditional lethalithy of SEM cells grown in RPMI1640 with dialyzed fetal bovine serum (RPMI+ds) (AID 1963884); details: SEM B-ALL cells, RPMI+dialyzed FBS, CellTiter-Glo viability, 48 h; series mostly up to 45.8 µM; also: nearly all actives have a fitted effect of over 35% in size; also: potency is read from the fitted curve at half-maximal effect;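 as to viability: 100% = DMSO control wells and 0% = empty wells without cells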
Method in brief: as §1

[9] = Cellular viability qHTS for adrenocortical cancer (ACC) cell line SW-13 (AID 1963989); details: SW-13 ACC cells viability, CellTiter-Glo, 48 h; activity (max response): stronger effect = lower value;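 also: cells grown in serum-free medium with ITS supplement; % is scaled to controls: 0 for no effect and ±100 for the full control effect; nearly all actives have a fitted effect of over 65% in size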
Method in brief: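 Luminescent ATP read-out (CellTiter-Glo, 20 min at room temperature) measured metabolically competent SW-13 cells after 48 h compound treatment. Final concentrations spanned up to 46 uM; bortezomib served as positive control.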

[10] = Cellular viability qHTS for adrenocortical cancer (ACC) cell line NCI-H295R (AID 1963990); details: CellTiter-Glo ATP luminescence, 48 h; series mostly up to 46.1 µM; also: nearly all actives have a fitted effect of over 60% in size; also: potency is read from the fitted curve at half-maximal effect
Method in brief: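 IC50 and maximal efficacy derive from four-parameter logistic modelling of titration curves, with reads scaled between DMSO-only wells (0%) and doxorubicin hydrochloride (100% inhibition). Compounds spanned up to 46 uM over 48 h.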

[11] = Quantitative highthroughput screen to assess conditional lethalithy of P12 Ichikawa cells grown in Human Plasma-Like Medium with dialyzed fetal bovine serum (HPLM+ds) (AID 1963879); details: ATP luminescence, 48 h; Potency: viability; series mostly up to 45.8 µM; also: nearly all actives have a fitted effect of over 35% in size
Method in brief: as §1

CC(C)(C)OC(=O)N[C@H]1CCCCCC=C[C@@H]2C[C@@]2(C(=O)NS(=O)(=O)C2CC2)NC(=O)[C@@H]2C[C@@H](OC(=O)N3Cc4cccc(F)c4C3)CN2C1=O
inactive: Potency [1] | Potency [2] | Potency [3] | Potency [4] | Potency [5] | Potency [6] | Potency [7] | Potency [8] | activity (max response) [9] 8.79% | Potency [10]

NS(=O)(=O)c1ccc(NC2=CC(=O)c3ccccc3C2=O)cc1
active: Potency [10] 3.98 µM
inactive: Potency [1] | Potency [2] | Potency [3] | Potency [4] | Potency [5] | activity (max response) [9] -24.7%

CCN(CC)CCOc1ccc(Cc2ccccc2)cc1
active: Potency [1] 10.5 µM | Potency [3] 7.43 µM | Potency [7] 4.18 µM | Potency [8] 8.33 µM
inactive: Potency [2] | Potency [5] | activity (max response) [9] -24%
18.4 µM (active) and inactive: Potency [10]

O=C(O)[C@H]1O[C@H](Oc2cc3oc(-c4ccccc4)cc(=O)c3c(O)c2O)[C@H](O)[C@@H](O)[C@H]1O
active: Potency [5] 18.7 µM | Potency [6] 18.7 µM | Potency [7] 18.7 µM
inactive: Potency [1] | Potency [2] | Potency [3]

COc1ccc2ccc(=O)oc2c1CC=C(C)C
inactive: Potency [1] | Potency [2] | Potency [3] | Potency [6]

CCOC(=O)C=C[C@H](C[C@@H]1CCNC1=O)NC(=O)[C@@H](CC(=O)[C@@H](NC(=O)c1cc(C)on1)C(C)C)Cc1ccc(F)cc1
inactive: Potency [1] | Potency [2] | Potency [11] | Potency [4] | Potency [5] | Potency [6] | Potency [7] | Potency [8] | activity (max response) [9] -3.62% | Potency [10]

N#CC(=C1Nc2ccccc2S1)c1ccnc(OCc2ccc(CN3CCOCC3)cc2)n1
active: Potency [1] 8.33 µM | Potency [2] 8.33 µM | Potency [3] 6.62 µM
inactive: Potency [6] | Potency [7] | Potency [8]
